The source of these data is the supplement of paper PMC6555819.

Common to all, as to assay: PBM binding z-score (relative to random genomic background probes); higher = stronger binding; sequences stand for … in GC…GCGATTGACAGCGTAGAATGAAGG
In assay [1] the test system is RARb homodimer (NR concentration 270 nM). Put shortly:
(§1)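 Custom Agilent 4×180K protein-binding microarrays carried double-stranded probes, each with a 34-nt variable region. These regions held direct-repeat seeds, single-nucleotide variants, half-site ablations and random human genomic background sequences. Ligand-free nuclear receptor dimers were incubated on the arrays for 1 h, antibodies against each partner (one per run) detected binding, and scanned fluorescence was regression-normalized. Binding z-scores take the random background probes as reference.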

For assay [2], the system named is RARg:RXRa (NR concentration 270 nM, RXRa partner concentration 90 nM). Put shortly:
as §1

Assay [3] concerns RARg homodimer (NR concentration 270 nM). Put shortly: as §1
The subject of assay [4] is RXRa DBDmut IVT, anti-RXR (DBD mutation: RXRa K156A/R161A, NR concentration 90 nM). The method, boiled down: as §1
Assay [5] deals with RXRa homodimer (NR concentration 180 nM). Put shortly:
as §1

For assay [6], the system named is THRa:RXRa (NR concentration 90 nM, RXRa partner concentration 90 nM). Put shortly:
as §1

The subject of assay [7] is THRa homodimer (NR concentration 90 nM). The method, boiled down: as §1
The subject of assay [8] is VDR homodimer (NR concentration 270 nM). Put shortly:
as §1

Turning to CCTCGGAGGGCAGAAGGTCAGAGCTGTCCGCTTT, the PBM binding z-score in assay [1] is 3.76; in assay [2], 4.71; in assay [3], 4.01; in assay [4], -0.118; in assay [5], 2.82; in assay [6] it was 1.47. The values for the PBM binding z-score in assay [7] and in assay [8] were -0.593 and -0.355, respectively.

Turning to TCTCGGAGGACAAGAAGGTCAGAGCTTTCCAGAG, the PBM binding z-score was determined as 3.34 in assay [1]; 2.76 in assay [2]; 3.26 in assay [3]; 0.905 in assay [4]; 1.69 in assay [5]; 2.09 in assay [6]. Also, the figures for the PBM binding z-score in assay [7] and in assay [8] were 0.236 and 0.789, respectively.

For TCTGCTAGGCCAACGATGGTCAGCTAATCTGCTA, the PBM binding z-score was 0.00128 in assay [1]; -0.269 in assay [2]; 0.329 in assay [3]; -0.26 in assay [4]; -0.518 in assay [5]; -0.441 in assay [6]. Also, the PBM binding z-score in assay [7] is -1.26; in assay [8], -1.49.

AGAATGAGGTTACCAAAGATCATGGAAACGCTTG: the PBM binding z-score in assay [1] amounted to 0.797; in assay [2], 2.26; in assay [3], 1.87; in assay [4], 1.21; in assay [5] it was 2.81; in assay [6] it was 3.03. The PBM binding z-score came out at 0.729 in assay [7] and 0.455 in assay [8].

As to ACTAGTTGGTCAGCTGAGGGCACACACAATTCGG, the PBM binding z-score was 2.11 in assay [1]; 0.999 in assay [2]; 1.42 in assay [3]; 0.326 in assay [4]; 0.707 in assay [5]; 3.55 in assay [6]. For the same sequence, the figures for the PBM binding z-score in assay [7] and in assay [8] were 1.29 and 0.929, respectively.

Consider CCAGACAAGTGAGAAGGTAACTCAGCCTCGATTA, for which the PBM binding z-score in assay [1] was 0.174; in assay [2], 0.0341; in assay [3], 0.205; in assay [4] it was 0.366; in assay [5], 0.108; in assay [6] it was 0.152. Also, the values for the PBM binding z-score in assay [7] and in assay [8] were 0.461 and 0.281, respectively.

As to CTCCCAAGGTGAACAAGGTCGTTGATTACTATTC, the PBM binding z-score in assay [1] amounted to 2.05; in assay [2], 1.68; in assay [3] it was 1.41; in assay [4] it was 0.991; in assay [5], 1.7; in assay [6], 3.19. Moreover, the PBM binding z-score in assay [7] worked out at 2.26; in assay [8] it was 2.22.
